HT1080 IDH1KD tx = toxicity to HT-1080 IDH1 knockdown cells (counter line). AID 686971. HT-1080 IDH1 knockdown viability, ATP luminescence, 48 h. 360,000 tested, 2% active. Potency, µM (top dose mostly 46.1 µM), most hits filed as cytotoxic
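% activity derives from luminescence (CellTiter-Glo), normalised to DMSO and no-cell wells. HT-1080-IDH1KD cells, 750/well, had 48 h compound exposure at 37 °C.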
KB-3-1 tox = kills parental KB-3-1 adenocarcinoma cells. KB-3-1 viability, CellTiter-Glo ATP luminescence, 72 h. Potency, µM (titrated, usually from 46.1 µM), most hits filed as cytotoxic. 400,000 tested, 1.4% active. AID 1347075; also: nearly all actives have a fitted effect of over 60% in size
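Cytotoxicity in the drug-sensitive parental line KB-3-1 was scored as loss of CellTiter-Glo luminescence following 72 h incubation with compound. Values come from curve fitting of normalized concentration-response data.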
SW480 rereplic = inducers of DNA re-replication in SW480 colon cancer cells; 340,000 tested, 1.8% active; Potency, µM (titrated, usually from 46.1 µM), actives largely listed as activators; SW480 DNA re-replication, Hoechst DNA content imaging, 48 h; also: nearly all actives have a fitted effect of over 55% in size
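Treated cells incubate 48 hr (37 C, 5% CO2), are stained 40 min with Hoechst, and nuclear fluorescence is enumerated; a rise in nuclei with high DNA signal marks re-replication.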
MCF10A rereplic = inducers of DNA re-replication in MCF 10A breast cells. MCF 10A DNA re-replication, Hoechst nuclear intensity, 48 h. Potency, µM (doses to about 46.1 µM), actives largely listed as activators. 350,000 tested, 2.9% active; also: nearly all actives have a fitted effect of over 50% in size
HT1080NT lethal = kills 2HG-producing HT-1080-NT fibrosarcoma cells | Potency, µM (top dose mostly 46.1 µM), most hits filed as cytotoxic | HT-1080-NT fibrosarcoma viability, CellTiter-Glo ATP luminescence, 48 h | 360,000 tested, 1.6% active;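 also: NT is the 2HG producing partner of a matched IDH1 knockdown line; nearly all actives have a fitted effect of over 55% in size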
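Read-out is CellTiter-Glo luminescence after 10 minutes at room temperature, following 48 hours' compound treatment of HT-1080-NT cells (750 cells/well, RPMI, 5% FBS, 37 degrees C).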
KB-V1 cytotox = kills drug-selected multidrug resistant KB-V1 cells | KB-V1 MDR cells viability, CellTiter-Glo, 72 h | AID 1347076 | Potency, µM (titrated, usually from 46.1 µM), most hits filed as cytotoxic | 400,000 tested, 3.4% active; also: nearly all actives have a fitted effect of over 60% in size
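Readout: CellTiter-Glo luminescence, 10 min after addition. Cells: KB-V1 MDR subline, 72 h at 37 degrees C with compound. Analysis: corrected, normalized data fitted to concentration-effect curves.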
Numbers stand for hits; . = inactive; ? = inconclusive; / = no result shown; [ ] = dose if it differs, or a comment. The list is not random: actives were taken first. Their share in the collection is about 8%. Calls follow the shape of the dose curve; as a rule, active = well fitted curve in the direction sought with a large enough effect; inconclusive = small, poorly fitted or top-dose-only effect, or another doubt; inactive = no such curve, though single readings can be large; an effect the other way counts as inactive or inconclusive.

SMILES	HT1080 IDH1KD tx	KB-3-1 tox	SW480 rereplic	MCF10A rereplic	HT1080NT lethal	KB-V1 cytotox
CCOC(=O)COc1cccc2c(=O)n(CC(N)=O)ccc12	.	.	.	.	.	.
Cc1ccc(NC(=O)CSc2nnc(-c3ccco3)c(-c3ccco3)n2)cc1	5.2µM	5.8µM	16µM	5.8µM	7.3µM	5.2µM
O=C(N[C@@H](Cc1c[nH]c2ccccc12)C(=O)O)C1CCN(S(=O)(=O)c2cccs2)CC1	.	.	.	.	.	.
Nc1c(Cl)ncnc1NCCO	.	.	.	.	.	?
Nc1nnc(SCC(=O)Nc2ccc(N3CCOCC3)c(Cl)c2)s1	.	.	?	.	.	.
CC(C)OCCCn1c(=N)c(S(=O)(=O)c2ccccc2)cc2c(=O)n3ccccc3nc21	.	.	.	?	.	.
CN(C)CCCNC1=CC(=O)CC(c2ccccc2)C1 (stereo not given)	.	.	.	.	.	.
CC1CCN(c2ncnc3c2nnn3C)CC1	/	.	/	/	/	.
CCOC(=O)Nc1ccc2c(c1)N(C(=O)CCN(CC)CC)c1ccccc1S2=O (stereo not given)	26µM	?	.	?	16µM	.
Cc1cccc(C(=O)Nc2ccccc2C(=O)OCc2c(C)noc2C)c1	.	.	.	.	.	3.3µM
CC1=CC(=O)C(C(C)C)=C/C1=N/OC(=O)c1cccc([N+](=O)[O-])c1	.[9.24 µM]	.	.	.	10µM	.
Cc1ccc(CC(=O)NCCS(=O)c2ccc(C)cc2)cc1 (stereo not given)	.	.	.	.	.	.
O=C1Nc2ccccc2N(O)N1c1ccc(Cl)cc1	.	.	.	?	.	.
c1ccc(-c2cn3c(n2)-c2ccccc2C3)cc1	?	?	.	.	?	10µM
COc1ccc(/C(=N/Nc2ncnc3ccccc23)C(=O)O)cc1	23.1µM	.	?	.	23.1µM	.
CCC(C)(C)C1CCC2(CC1)NC(=O)N(CC(=O)NCCc1c[nH]c3ccccc13)C2=O (stereo not given)	.	?	.	.	.	21µM
Nc1c(C(=O)Nc2ccc(Br)cc2)sc2nc(-c3ccco3)ccc12	.	.	?	5.17µM	.	5.17µM
COc1ccc(NS(=O)(=O)Cc2ccccc2)cc1OC	.	.	.	.	.[9.24 µM]	.
CCCN1C(=O)/C(=C2\SC(N3CCCCC3)=NC2=O)c2ccccc21	.	.	.	.	.	?
O=c1[nH]c2ccccc2nc1N1CCOCC1	.	.	.	.	?	.
CC(C)CCNC1=CC(=O)CC(c2ccccc2)C1 (stereo not given)	?	?	18µM	?	?	.
Cc1ncc(CO)c2c1Oc1nc(-c3ccccc3F)nc(SCC(=O)N(C)c3ccccc3)c1C2	20.6µM	.	.	?	?	?
O=C(Cc1ccccc1)Nc1scc(-c2ccccc2)c1C(=O)N1CCOCC1	.	.	.[9.22 µM]	.	.	?
CCOC(=O)c1c(NC(=S)NC(=O)c2ccc(Cn3cc(Cl)cn3)o2)sc2c1CCCCC2	.	?	?	?	.	.
COCCNC(=O)CSC1=N/C(=C/c2ccc(Cl)c(Cl)c2)C(=O)N1c1ccccc1F	?	.	?	9.2µM	?	.
SMILES	HT1080 IDH1KD tx	KB-3-1 tox	SW480 rereplic	MCF10A rereplic	HT1080NT lethal	KB-V1 cytotox
COc1ccc(NC(=O)c2ccc(OC(=S)N(C)c3ccc(OC)cc3)cc2)cc1	.	.	.	.	.	.
Cc1nc(-c2ccc(Cl)cc2)sc1CCNC(=O)C(=O)Nc1ccccc1C#N	/	.	/	/	/	?
Cc1ccccc1OCCc1c(C)[nH]c(=S)[nH]c1=O	2.06µM	1.46µM	3.66µM	?	2.31µM	1.84µM
CC(=O)Oc1ccccc1C(=O)C=Cc1cccc([N+](=O)[O-])c1	16.4µM	14.6µM	?	5.8µM	?	5.8µM
COc1ccc(N2CC(NC(=O)COc3ccccc3F)CC2=O)cc1OC (stereo not given)	/	.	/	/	/	.
Cc1ccc2nc(COc3cccc(NC(=O)COc4ccccc4F)c3)cc(=O)n2c1	/	.	/	/	/	.
